Screening results: PubChem, The Scripps Research Institute Molecular Screening Center
Only a selection was taken, and hits are over-represented in it overall.
TTR transcr act = TTR transcription activators in neuroblastoma reporter cells, primary screen, cell-based, luminescence, SH-SY5Y, TTR promoter Gaussia luciferase; 100% = recombinant luciferase protein wells; activation, % at 16.7 µM; 92,000 tested, 1.3% active;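 active = activation above the mean of all tested compounds plus 3 SD, cut at about 9.5% in these data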;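 note: cells exposed to compounds for one day before reading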
TTR inh HuH7 = TTR promoter reporter inhibitors in hepatoma cells, counter-screen for TTR transcription activator project, cell-based, luminescence, HuH7 hepatoma; shares compounds with TTR transcr act; HuH7 TTR promoter-Gaussia luciferase reporter; inhibition, % at 16.7 µM; 1,100 tested, 4% active;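 active = average inhibition above the solvent-only control wells' mean plus 3 SD, cut at about 15% in these data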;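 note: inhibitors lower well luminescence so higher value means more inhibition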
TTR act confirm = TTR transcription activators, retest, confirmation, cell-based, luminescence, SH-SY5Y, triplicate | SHSY5Y TTR promoter Gaussia luciferase; 100% = purified Lucia enzyme wells, no cells | 1,100 tested, under 10 active | shares compounds with TTR transcr act | activation, % at 16.7 µM;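 active = mean activation above a set limit taken from the earlier primary screen, cut at about 11% in these data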
Numbers stand for hits; – = inactive.

SMILES | TTR transcr act | others
CCCn1c(NC(=O)c2ccccc2Br)nc2ccccc21 | –
COc1ccc(OC)c(C2C(C(=O)O)c3ccccc3C(=O)N2C)c1 (stereo unspecified) | –
CC(=O)Nc1ccc(CN2CCN(CC(C)C)C(CCO)C2)cc1 (stereo unspecified) | –
O=C(NNc1nc2ccccc2o1)c1ccccc1 | –
Nc1ncnc2c1ncn2C1OC(CO)C(O)C1O (stereo unspecified) | –
O=C(NC(=S)Nc1ccc2ncccc2c1)c1ccccc1 | –
CCOc1ccc(/C=N/n2nnnc2N)cc1OCC | –
Cc1ccccc1-c1nc(CSc2nc3c(c(=O)[nH]2)CCC3)c(C)o1 | –
O=C(CSCC(=O)Nc1cccc2ccccc12)Nc1cccc2ccccc12 | –
NNC(=O)c1nn(-c2ccc(Cl)cc2)cc1O | –
CCOC(=O)N1CCC(NS(=O)(=O)c2cc3c(cc2C)NC(=O)CO3)CC1 | –
Cc1cc(NC(=O)c2noc3c2CCCCC3)nn1Cc1ccc(Cl)cc1 | –
CC(=O)c1cccc(NC(=O)C2(c3ccccc3)CC2(Cl)Cl)c1 (stereo unspecified) | –
O=S1(=O)[C@H]2C[C@@H]3C=C[C@@]2(CN1Cc1ccc(Cl)cc1)O3 | 17 | TTR inh HuH7=–;TTR act confirm=–
CC1(OC(=O)C2CCCC2)C(=O)C=C2C=C(c3ccsc3)N(C3CCCCC3)C=C2C1=O (stereo unspecified) | –
COc1cc(OC)c(C2C(C#N)=C(C)NC(C)=C2C#N)c(C(=O)O)c1 | 29.7 | TTR inh HuH7=–;TTR act confirm=–
CC12CN3CC(C)(CN(C1)C3c1ccccc1F)C2 (stereo unspecified) | –
COc1ccc(/C=N/N2CCOCC2)cc1Cn1nc(C)c([N+](=O)[O-])c1C | –
O=C(Nc1cccc(Cl)c1)C1=CC=CN2CCS(=O)(=O)N=C12 | –
CC(C)(C)c1cc(N)on1 | –
CC(OC(=O)c1cccc(N(C)C)c1)C(=O)N1CCc2ccccc2C1 (stereo unspecified) | –
CC(=O)NC1(NC(C)=O)CCN(C)C(c2ccccc2)C1C (stereo unspecified) | 14.8 | TTR inh HuH7=–;TTR act confirm=–
O=C(Nc1ccccc1)c1cc2ccccc2c(=O)s1 | –
CCOC(=O)Cn1c(=O)oc2cc(S(=O)(=O)NC(C)(C)CC)ccc21 | –
Cc1cc(NC(=O)C2CC2)ncc1NC(=O)c1ccccn1 | –
SMILES | TTR transcr act | others
O=c1cc(-c2ccco2)nc(-c2cccs2)o1 | –
COc1ccccc1NS(=O)(=O)c1cc(N2Cc3ccccc3C2=N)ccc1N1CCOCC1 | –
COc1cc(CNCc2ccccn2)ccc1OCc1c(Cl)cccc1Cl | –
CCc1cc2c(=O)n(CC)c(SC(C)C(=O)Nc3c(C)n(C)n(-c4ccccc4)c3=O)nc2s1 (stereo unspecified) | –
CC(Oc1ccccc1)C(=O)N1CCCc2ccccc21 (stereo unspecified) | 10.2 | TTR inh HuH7=–;TTR act confirm=–
O=C(NCc1ccco1)C(c1ccccc1)N(CC1CCCO1)C(=O)Cn1nnc2ccccc21 (stereo unspecified) | –
CCN(CC)S(=O)(=O)c1cccc(NC(=O)Nc2cccc(C(F)(F)F)c2)c1 | –
O=C(NCc1ccccc1)c1c[nH]c2ccc(S(=O)(=O)Nc3ccc4c(c3)OCCO4)cc2c1=O | –
CCN1C(=O)[C@@H]2[C@@H](c3ccc(-c4ccc5c(c4)OCO5)cc3)N3CCCC[C@@]3(C(=O)OC)[C@@H]2C1=O | –
CCOC(=O)N1CCN(Cc2nc(C3CC3)no2)CC1 | –
Cc1ccc(C2=Nc3cccnc3C(c3ccccc3)=NN2)cc1 | –
CCOC(=O)C1(c2ccccc2)SC(C(=O)OCC)(c2ccccc2)S1 (stereo unspecified) | –
CC(C)NC(=S)NC(=O)/C=C/c1cccc2ccccc12 | 17 | TTR inh HuH7=–;TTR act confirm=–
CCCCN(C(=S)SC)C1CCS(=O)(=O)C1 (stereo unspecified) | –
CCCCn1c(SCc2c(C)noc2C)nc2cc(S(N)(=O)=O)ccc21 | 16 | TTR inh HuH7=–;TTR act confirm=–
COCCCNC(=O)C12CCC(C)(C(=O)C1)C2(C)C (stereo unspecified) | –
O=C(Cc1cccs1)N1CCN(S(=O)(=O)c2ccc(F)c(F)c2)CC1 | 10.3 | TTR inh HuH7=–;TTR act confirm=–
COc1cccc(C2SCC(=O)N2c2ccc(C)cc2)c1OC (stereo unspecified) | –
Cc1cc(C)c(C)c(OCC(=O)O/N=C(\N)c2cccnc2)c1 | –
Cc1cc(C)n(CCCC(=O)O)n1 | –
CC(C)NC(=O)C1(C)CCCN1C(=O)c1ccc2c(c1)C(C)(C)CCC2(C)C (stereo unspecified) | –
Nc1c(C(=O)OCC2CCCO2)c2nc3ccccc3nc2n1C1CCCC1 (stereo unspecified) | –
CC1(C)Oc2ccc3ccc(=O)oc3c2[C@H](O)[C@H]1O | –
O=C(O)CCc1nn2c3ccccc3n(CCN3CCCCC3)c2nc1=O | –
O=C(Cc1ccc(Cl)cc1Cl)Nc1cccc(S(=O)(=O)Nc2ccccc2F)c1 | –
SMILES | TTR transcr act | others
Cc1c(NC(=O)COC(=O)c2c3c(nc4ccccc24)CCCC3)c(=O)n(-c2ccccc2)n1C | –
CC[C@@H]1Cc2[nH][nH]c(=O)c2[C@H](c2ccc(Cl)cc2)O1 | –
CN(C)Cc1cc2ccccc2c2c1COC2 | 12 | TTR inh HuH7=–;TTR act confirm=–
CC(=O)c1cccc(NC(=O)CN(c2ccccc2)S(C)(=O)=O)c1 | 12 | TTR inh HuH7=–;TTR act confirm=–
CC(C)c1ccc(OCC(=O)Nc2ccncc2)cc1 | –
Clc1ccc(CNc2ccc3nnc(-c4ccccc4)n3n2)cc1 | –
COc1ccc(-n2nc(C(=O)NCC(=O)NCCCN3CCN(C)CC3)c3ccccc3c2=O)cc1 | –
Cc1nonc1OC(C)CNCCNc1ccc([N+](=O)[O-])cc1 (stereo unspecified) | 11 | TTR inh HuH7=–;TTR act confirm=–
Cc1cccc(OCC(=O)Nc2ccncc2)c1 | –
CN1CCN(C(=S)NCCc2ccccc2)CC1 | 10.8 | TTR inh HuH7=–;TTR act confirm=–
O=C(NCCc1ccccc1)c1c(O)c2ccccc2[nH]c1=O | –
CCn1cc(Br)c(C(=O)NN)n1 | 16 | TTR inh HuH7=–;TTR act confirm=–
CC1(C)Cc2c(cnn2-c2cccc(F)c2)C(NC(=O)c2ccc(=O)[nH]n2)C1 (stereo unspecified) | –
O=c1[nH]n(CCO)c(=O)c2cccnc12 | –
Cn1c2ccc(F)cc2c2ncn(Cc3ccco3)c(=O)c21 | –
Cc1ccccc1C(=O)NC(=S)Nc1sc2c(c1C#N)CCC(C)C2 (stereo unspecified) | –
Cc1ccc2nc(CSc3nnc(-c4ccco4)o3)cc(=O)n2c1 | –
CN(CC(=O)Nc1ccc(Cl)c(C(F)(F)F)c1)C(=O)c1cc(=O)c2ccccc2o1 | –
O=C(NC1=NCCS1)c1cc(-c2ccccc2)nn1-c1ccccc1 | –
COc1ccc(NC(=O)c2ccc(NC3CC(=O)N(c4ccc(C)cc4C)C3=O)cc2)cc1 (stereo unspecified) | –
